“And” between values parts separate entries of the source, which are not always exact repeats. Equal values may be shown once. Inconclusive results are not listed. The source made the active and inactive calls. Unless noted, no rule for the calls is given here.
Columns and labels:
[1] = circadian clock period modulators, cell-based, LOPAC library, luminescence reporter (AID 2774); conditions: circadian reporter cells, at 7 µM, actives lie on both sides;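 also: values are relative to mean of DMSO wells on each plate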
[2] = tested on: Hepatitis C virus NS3 helicase; test: HCV NS3 helicase inhibitors, primary screen, biochemical, fluorescence polarization, LOPAC1280 library (AID 687035; in the data active = inhibition above about 37%); conditions: Purified HCV NS3 helicase, Cy5-dT15 ssDNA binding fluorescence polarization; stronger effect = higher value; concentration not given here
[3] = Cy5 fluorescence quenching or enhancement artefacts, artefact control for HCV NS3 helicase inhibitor project, biochemical, LOPAC1280 (AID 687037); conditions: Cy5-DNA-NS3h complex fluorescence interference counterscreen
[4] = sensitizers of A549 cells to miR-34 induction, primary screen, imaging, A549 dox-inducible miR-34, nuclei and caspase counts (AID 1347080;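 active = compounds whose cell count with miR-34 switched on is under 0.7 times the count with it off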); conditions: A549 miR-34 inducible, Hoechst nuclei count, 48 h
[5] = viability rescue of complex I mutant cybrids, primary screen, cell-based, galactose medium, ATP luminescence (AID 1645843;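 active = z-score of at least 1.8 in each of two replicates, scored against plate mean and spread of sample wells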;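 also: positive z means more ATP and so rescue of galactose-driven cybrid death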); conditions: complex I mutant cybrid cells, 72 h, stronger effect = higher value
[6] = target: ATP-dependent translocase ABCB1 (Homo sapiens) (UniProt P08183); test: MDR1 (ABCB1) efflux transporter inhibition, cell-based (AID 377; in the data active = fluorescence slope change above about 50%); conditions: MDR1-expressing cells, fluorescent substrate accumulation slope; stronger effect = higher value; concentration not given here
[7] = hESC survival regulators, cell-based (AID 493140); conditions: human embryonic stem cell survival screen; stronger effect = higher value;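 also: cells exposed to compounds for four days before counting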
[8] = liver-stage malaria parasite growth inhibition, primary screen, cell-based, HepG2, luciferase luminescence, HepG2 viability (AID 624349; in the data active = parasite load remaining mostly below about 12%, no sharp cut-off; inactive = mostly above about 10%;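 also: 100% = mean of DMSO negative control wells on the same plate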); conditions: P. berghei liver stage in HepG2, luciferase luminescence, concentration not given here; parasite load remaining: stronger effect = lower value; viability: measured here: HepG2 viability without parasites
[9] = LFS_MB_P medulloblastoma growth inhibition, cell-based, chromothripsis tumors, cisplatin or BGB combos (AID 1671449; in the data active = inhibition above about 80%;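 also: cells exposed for 96 hours; 0% = vehicle DMSO and 100% = killing by high DMSO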); conditions: LFS_MB_P medulloblastoma cells
[10] = HDN33 neuroblastoma growth inhibition, cell-based, chromothripsis tumors, cisplatin or BGB combos (AID 1671450; in the data active = inhibition above about 80%;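 also: cells exposed to compound for four days; 0% = vehicle DMSO and 100% = cell killing by high DMSO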); conditions: HDN33 neuroblastoma cells, stronger effect = higher value
[11] = ICB984 medulloblastoma cell growth inhibition, synergistic combos for chromothripsis tumors, cisplatin or BGB combos (AID 1671451); conditions: ICB984 medulloblastoma cells, drug combinations, stronger effect = higher value;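 also: cells exposed for 96 hours before readout; 0% = vehicle DMSO and 100% = killing by high DMSO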
[12] = LFS_MB_1R medulloblastoma cell growth inhibition, synergistic combos for chromothripsis tumors, cisplatin or BGB combos (AID 1671452; in the data active = inhibition above about 80%;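 also: cells exposed for 96 hours before readout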); conditions: LFS_MB_1R medulloblastoma cells, stronger effect = higher value
[13] = HTB85 osteosarcoma cell growth inhibition, synergistic combos for chromothripsis tumors, BGB or cisplatin IC20 combos (AID 1671453; in the data active = inhibition above about 80%;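 also: cells exposed for 96 hours before readout; 0% = vehicle DMSO and 100% = high DMSO killing control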); conditions: HTB85 osteosarcoma cells, drug combinations, stronger effect = higher value
[14] = stronger effect = lower value, cell number ratio, induced over uninduced
[15] = measured here: relative caspase fold change +Dox/-Dox
[16] = measured here: total cells with miR-34 induction, stronger effect = lower value
[17] = measured here: total cells without miR-34 induction
[18] = measured here: combination with BGB IC40, at 0.05 µM

ATP-dependent translocase ABCB1 (Homo sapiens), sequence (P08183 whole entry, looked up): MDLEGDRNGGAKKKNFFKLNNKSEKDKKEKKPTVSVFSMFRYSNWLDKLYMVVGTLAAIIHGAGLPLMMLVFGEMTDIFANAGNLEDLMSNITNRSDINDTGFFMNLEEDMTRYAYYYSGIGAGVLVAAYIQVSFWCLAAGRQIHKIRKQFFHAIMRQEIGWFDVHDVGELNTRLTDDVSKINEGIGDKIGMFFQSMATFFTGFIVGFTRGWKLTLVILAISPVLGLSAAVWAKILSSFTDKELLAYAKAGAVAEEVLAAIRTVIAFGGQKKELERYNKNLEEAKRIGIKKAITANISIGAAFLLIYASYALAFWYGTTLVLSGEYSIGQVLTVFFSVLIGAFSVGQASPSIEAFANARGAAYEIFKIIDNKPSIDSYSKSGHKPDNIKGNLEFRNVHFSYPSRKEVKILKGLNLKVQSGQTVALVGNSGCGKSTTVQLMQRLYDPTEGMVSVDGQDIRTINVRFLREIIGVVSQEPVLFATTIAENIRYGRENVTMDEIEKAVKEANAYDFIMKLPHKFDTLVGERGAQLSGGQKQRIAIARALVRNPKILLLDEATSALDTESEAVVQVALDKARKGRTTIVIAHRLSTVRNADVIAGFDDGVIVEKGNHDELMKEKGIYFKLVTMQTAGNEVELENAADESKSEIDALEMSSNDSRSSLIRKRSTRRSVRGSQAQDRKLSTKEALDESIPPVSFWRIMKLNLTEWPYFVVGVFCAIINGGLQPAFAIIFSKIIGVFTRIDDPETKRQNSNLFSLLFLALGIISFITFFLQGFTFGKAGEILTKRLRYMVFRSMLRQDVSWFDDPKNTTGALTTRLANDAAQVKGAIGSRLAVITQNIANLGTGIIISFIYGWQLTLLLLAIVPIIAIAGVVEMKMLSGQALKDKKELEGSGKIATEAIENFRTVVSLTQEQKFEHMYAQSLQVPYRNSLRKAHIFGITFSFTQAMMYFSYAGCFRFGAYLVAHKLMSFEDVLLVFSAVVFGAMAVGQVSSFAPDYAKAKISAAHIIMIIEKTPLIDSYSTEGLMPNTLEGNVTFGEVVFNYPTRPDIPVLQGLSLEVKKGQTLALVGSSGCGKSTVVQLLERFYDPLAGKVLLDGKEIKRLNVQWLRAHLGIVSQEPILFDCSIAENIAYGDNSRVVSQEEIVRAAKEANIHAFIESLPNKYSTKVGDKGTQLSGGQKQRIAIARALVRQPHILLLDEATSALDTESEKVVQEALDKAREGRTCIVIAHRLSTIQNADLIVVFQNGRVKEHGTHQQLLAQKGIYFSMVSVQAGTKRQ

In the case of N.N.N.N.N.N.N.N.N.N.N.N.N.N.O.O.[Cl-].[Cl-].[Cl-].[Cl-].[Cl-].[Cl-].[Ru+4].[Ru+5].[Ru+5], the period change [1] was 0.18 h (inactive), the inhibition [2] was -98% (inactive) and the fluorescence ratio (interference) [3] was 0 (active). The fold change [4, 14] was 1.03 (inactive), the fold change [4, 15] was 0.871 and the cell count [4, 16] was 10700. For the same molecule, the cell count [4, 17] was 10400 and the z-score [5] was -0.735 (inactive).
With N=C(N)c1ccc(OCCCCCOc2ccc(C(=N)N)cc2)cc1 (tested in a mixture with another compound) the period change [1] was 0.16 h (inactive), the inhibition [2] was -1% (inactive) and the fluorescence ratio (interference) [3] was 1 (inactive). For the same molecule, the fold change [4, 14] was 1.03 (inactive), the fold change [4, 15] was 0.748 and the cell count [4, 16] was 3790. The cell count [4, 17] was 3670 and the z-score [5] was -1.29 (inactive).
In the case of N=c1ccn2c(n1)OC1[C@@H](O)[C@@H](CO)O[C@H]12 (some centres undefined), the period change [1] was -0.115 h (inactive), the inhibition [2] was -5% (inactive) and the fluorescence ratio (interference) [3] was 1 (inactive). For the same molecule, the fold change [4, 14] was 1.14 (inactive), the fold change [4, 15] was 1.55 and the cell count [4, 16] was 1970. The cell count [4, 17] was 1730 and the z-score [5] was -1.23 (inactive).
With COc1cc(=O)n(C)c2c(OCC(O)C(C)(C)O)cccc12 (centres undefined) the fluorescence slope change [6] was -8.1% (inactive), the period change [1] was -0.165 h (inactive) and the survival [7] was 2.75 (inactive). The parasite load remaining [8] was 88% (inactive), the viability [8] was 97.7% and the fold change [4, 14] was 0.801 (inactive). It also gave a fold change [4, 15] of 1.04, a cell count [4, 16] of 8320 and a cell count [4, 17] of 10400.
With NCCC(=O)NCCc1cnc[nH]1 the period change [1] was 0.085 h (inactive), the survival [7] was 7.75 (inactive) and the parasite load remaining [8] was 133% (inactive) and 73.6% (inactive). For the same molecule, the viability [8] was 94% and 70.5%, the fold change [4, 14] was 0.903 (inactive) and the fold change [4, 15] was 1.35. For the same molecule, the cell count [4, 16] was 9030 and the cell count [4, 17] was 10000.
For O=C(O)CCC/C=C\C[C@@H]1[C@@H](/C=C/[C@H](O)C2Cc3ccccc3C2)[C@@H](F)C[C@@H]1O, the period change [1] was -0.195 h (inactive), the inhibition [2] was -2% (inactive) and the fluorescence ratio (interference) [3] was 1 (inactive). For the same molecule, the fold change [4, 14] was 0.962 (inactive) and 0.866 (inactive), the fold change [4, 15] was 1.71 and 1.08 and the cell count [4, 16] was 9120 and 5490. For the same molecule, the cell count [4, 17] was 9480 and 6340 and the z-score [5] was 0.805 (inactive).
In the case of Cc1ccc(NC(=O)CCCCCC(=O)Nc2ccccc2N)cc1, the fold change [4, 14] was 1.01 (inactive), the fold change [4, 15] was 1.02 and the cell count [4, 16] was 5390. The cell count [4, 17] was 5360, the inhibition ([9]; at 0.5 µM, stronger effect = higher value) was 2.92% (inactive) and the inhibition ([9]; measured here: combination with BGB IC20, at 0.005 µM) was -29.8%. It also gave an inhibition ([9]; measured here: combination with BGB IC40, at 0.005 µM) of -45%, an inhibition [9, 18] of -45.4% and an inhibition ([9]; measured here: combination with cisplatin, at 0.5 µM, stronger effect = higher value) of -6.67%. For the same molecule, the inhibition ([9]; measured here: combination with cisplatin, at 5 µM, stronger effect = higher value) was 65.8%, the inhibition ([10]; BGB combo, at 5 µM) was 11% and the inhibition ([10]; at 0.5 µM) was -14.2% (inactive). It also gave an inhibition ([10]; cisplatin combo, at 5 µM) of 32%, an inhibition ([10]; measured here: with BGB IC20 combination, at 0.5 µM) of -21.3% and an inhibition ([10]; measured here: with cisplatin IC20 combination, at 0.5 µM) of -11%. For the same molecule, the inhibition ([10]; single agent, at 5 µM) was 25.4%, the inhibition ([11]; BGB IC20 combo, at 0.005 µM) was -3.62% and the inhibition ([11]; BGB IC40 combo, at 0.005 µM) was -26.5%. The inhibition ([11]; BGB IC40 combo, at 0.05 µM) was 6.33%, the inhibition ([11]; at 0.5 µM) was -27.2% (inactive) and the inhibition ([11]; cisplatin combo, at 0.05 µM) was 1.63%. The inhibition ([11]; cisplatin combo, at 0.5 µM) was -36.9%, the inhibition ([11]; cisplatin combo, at 5 µM) was -6.29% and the inhibition ([11]; measured here: 5 uM single agent, at 5 µM) was -12.7%. For the same molecule, the inhibition ([12]; at 0.5 µM) was -31.8% (inactive), the inhibition [12, 18] was -38% and the inhibition ([12]; measured here: combination with cisplatin, at 0.5 µM) was -38.7%. For the same molecule, the inhibition ([12]; measured here: combination with cisplatin, at 5 µM) was 61.4%, the inhibition ([13]; at 0.5 µM) was -11.4% (inactive) and the inhibition ([13]; measured here: with BGB IC20, at 0.5 µM) was 11.7%.

From PubChem BioAssay
